Screens as filed in PubChem.
SENP6 block: SENP6 protease inhibition; Q9GZR1; Recombinant SENP6 catalytic domain, aminoluciferin luminescence; inhibition, % at 10 µM; hit rate 1.8% among 330,000;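 active = inhibition above about 50% at the single tested dose, limit read from the data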;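 note: plate controls were DMSO wells with enzyme for no effect and DMSO wells lacking enzyme for full effect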
C8 TRAIL sens: caspase-8 TRAIL sensitization | hit rate 1% among 360,000 | inhibition (viability loss, TRAIL sensitization), % at 10 µM | AID 624354 | NB7+C8 cells + TRAIL, ATPlite viability luminescence;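 active = compounds causing at least 50% loss of cell viability in the single-dose screen, relative to plate controls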
SENP7 inh: blocks the human protease SENP7. recombinant SENP7, Z-RLRGG-aminoluciferin luminescence, 40 min. hit rate 1.5% among 330,000. AID 434973. inhibition, % at 5 µM;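 active = inhibition above about 50% at the single test dose, limit read from the data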;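 note: plate controls were DMSO with enzyme for no effect and no enzyme buffer wells for full effect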
SENP8 block-1: SENP8 (human) protease inhibition | Q96LD8 | recombinant SENP8, Nedd8 substrate fluorescence | inhibition, % at 20 µM | hit rate 0.64% among 360,000; in the data active = inhibition mostly above about 40%, no sharp cut-off; inactive = mostly below about 27%
Target sequence (Q96LD8 whole entry, looked up): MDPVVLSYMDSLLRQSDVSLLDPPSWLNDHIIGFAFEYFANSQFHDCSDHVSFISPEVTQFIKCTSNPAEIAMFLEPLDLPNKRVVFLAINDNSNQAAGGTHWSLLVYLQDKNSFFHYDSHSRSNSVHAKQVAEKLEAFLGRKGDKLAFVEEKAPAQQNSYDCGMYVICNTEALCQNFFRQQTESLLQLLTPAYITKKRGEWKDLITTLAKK
SENP8 block-2: blocks the human protease SENP8 | Q96LD8 | purified SENP8, Z-RLRGG-aminoluciferin cleavage, luminescence | inhibition, % at 10 µM | hit rate 1.2% among 330,000; in the data active = inhibition above about 50%
PPC-1+TRAIL kill: compounds killing PPC-1 cancer cells with TRAIL present (potentiator screen, no TRAIL-free arm). PPC-1 cells + TRAIL, ATPLite viability luminescence. cell killing (% activity), % at 4 µM or 5 µM. hit rate 0.41% among 220,000;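 active = cell killing above 50% in the first pass at 4 µM, then a duplicate retest at 5 µM averaging 50% or more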;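 note: plate controls were cells with TRAIL plus DMSO for no effect and medium-only wells lacking cells for full effect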
SENP8 confirm: confirmation of human SENP8 protease inhibitors | shares compounds with SENP7 inh | inhibition, % at 12.5 µM | hit rate 40% among 6,200 | Recombinant SENP8, Z-RLRGG-aminoluciferin luminescence, 60 min;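 active = mean inhibition across replicates above about 50%, limit read from the data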
SENP6 conf: human SENP6 inhibition, confirmed. recombinant SENP6, Z-RLRGG-aminoluciferin luminescence. AID 488915. hit rate 58% among 6,200. shares compounds with SENP7 inh. inhibition, % at 12.5 µM
SENP7 conf: confirmation of human SENP7 protease inhibitors; hit rate 69% among 6,200; inhibition, % at 12.5 µM; shares compounds with SENP7 inh; AID 488917; recombinant SENP7, Z-RLRGG-aminoluciferin luminescence, 40 min
Casp3 select: inhibits human caspase-3 in SENP selectivity test. inhibition, % at 12.5 µM. hit rate 60% among 6,200. purified caspase-3, Z-DEVD-aminoluciferin luminescence, 60 min. shares compounds with SENP7 inh. AID 488918;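 active = mean inhibition above about 50%, limit read from the data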;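 note: plate controls were enzyme with DMSO for no effect and wells without caspase-3 for full effect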
Target sequence (P42574 28-227 limits assumed): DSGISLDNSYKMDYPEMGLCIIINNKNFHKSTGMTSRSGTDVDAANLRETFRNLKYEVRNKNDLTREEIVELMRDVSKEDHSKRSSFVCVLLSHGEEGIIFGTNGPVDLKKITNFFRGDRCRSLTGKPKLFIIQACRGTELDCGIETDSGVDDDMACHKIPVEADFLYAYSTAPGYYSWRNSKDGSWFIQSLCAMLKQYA
Luc interf: interferes with luciferase luminescence in SENP counter-screen | hit rate 39% among 6,200 | Pre-incubated SENP8/Z-RLRGG-aminoluciferin, luciferase luminescence interference | AID 488919 | inhibition, % at 12.5 µM | shares compounds with SENP7 inh;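 active = mean inhibition above about 50% when retested at one dose, limit read from the data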;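 note: plate controls were DMSO wells with completed reaction for no effect and substrate without enzyme for full effect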
* hit, by the source's call; · = not tested or not shown. This is a sample that favours compounds with a hit; in the whole collection about 3% have one here.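 Rule for the calls, unless noted: active = mean inhibition above about 50% in the one-dose retest (limit read from the data); inactive = the rest.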

SMILES	SENP6 block	C8 TRAIL sens	SENP7 inh	SENP8 block-1	SENP8 block-2	PPC-1+TRAIL kill	SENP8 confirm	SENP6 conf	SENP7 conf	Casp3 select	Luc interf
CN(C)c1cccc(C(=O)Nc2nc3ccccc3[nH]2)c1	33	83*	65*	-193	37	·	41	44	81*	73*	43
Cc1cccc(CSc2nc(N)c(C#N)c(-c3cccs3)c2C#N)c1	1	1	-2	-71	2	18	·	·	·	·	·
O=C(O)/C=C/C(=O)c1ccc2c(c1)CCc1ccccc1-2	-4	-10	3	-47	4	·	·	·	·	·	·
C[C@H](CO)N1C[C@H](C)[C@@H](CN(C)C(=O)Nc2ccccc2)Oc2ccc(NC(=O)Cn3cnnn3)cc2C1=O	-11	-10	-7	5	7	·	·	·	·	·	·
O=C(c1cc(-c2ccc(Cl)c(Cl)c2)on1)N1CCCCC1	35	0	57*	10	14	18	20	20	24	12	5
CC(=O)Oc1ccc(Cl)cc1/C=C/c1ccc2ccccc2n1	26	17	43	-223	18	9	·	·	·	·	·
COC(=O)c1ccc(NC(=O)c2cc3sccc3n2C)cc1	·	2	·	-187	·	9	·	·	·	·	·
COc1cc(/C=N/O)ccc1OCc1ccccc1Cl	67*	19	50*	8	41	20	43	55*	79*	33	59*
O=C1/C(=C\c2ccncc2)CCc2ccccc21	57*	20	60*	4	14	·	76*	48	26	6	91*
CN(CCCC(=O)O)c1ccc(N=Nc2ccc([N+](=O)[O-])cc2)cc1	90*	37	54*	29	81*	·	84*	84*	30	76*	46
Cc1ccc(/C(N)=N/OC(=O)c2ccc(Cl)cc2Cl)cc1	79*	67*	64*	5	49	57*	33	50*	84*	47	59*
O=C(Nc1ccc(F)cc1F)c1noc2c1CCC2	44	2	53*	14	17	20	28	39	77*	69*	16
CCOC(=O)c1cn2nc(N3CCCCC3)ccc2n1	72*	53*	71*	-305	68*	32	72*	72*	93*	89*	78*
COc1ccc(-c2nsc3c(SCc4ccccc4)ncnc23)cc1	21	-5	4	-398	-8	8	·	·	·	·	·
Nc1ccc(Br)c2cccnc12	85*	4	62*	35	75*	10	27	63*	33	2	-3
COc1ccc2nc(Nc3nc4cc5c(cc4s3)OCO5)sc2c1	2	-3	0	-307	-11	10	·	·	·	·	·
COc1ccc(-c2nc(CS(=O)CC(=O)NCCN3CCCCC3C)c(C)o2)cc1OC (centres undefined)	1	6	4	15	4	·	·	·	·	·	·
O=C(/C=C/c1cccc([N+](=O)[O-])c1)NC(=S)Nc1ccccc1C(=O)O	·	·	·	·	·	7	·	·	·	·	·
Cc1ccc(NC(=O)CCCC(=O)O)c(-c2nc3ccccc3[nH]c2=O)c1	11	5	-3	-5	4	·	·	·	·	·	·
NC(=O)c1ccc(NC(=O)Nc2ccc3c(c2)OCO3)cc1	-2	32	-4	0	-9	·	·	·	·	·	·
C[C@H]1CN([C@@H](C)CO)C(=O)c2cc(Br)cnc2O[C@@H]1CN(C)S(=O)(=O)c1cn(C)cn1	·	-8	·	0	·	·	·	·	·	·	·
Cc1ccccc1-c1noc(C(C)NC(=O)c2ccco2)n1 (centres undefined)	-5	-2	6	-3	2	·	·	·	·	·	·
O=C1c2ccccc2C(=O)c2[nH]cnc21	·	5	·	23	·	31	·	·	·	·	·
